DT40 TDP1 no CPT – qHTS for Inhibitors of human tyrosyl-DNA phosphodiesterase 1 (TDP1): qHTS in cells in absence of CPT. Potency, µM (highest dose often 46.2 µM), most hits filed as inhibitors. AID 686978, 2013. DT40 Tdp1-/- hTDP1 cells, no CPT, ATP luminescence, 48 h. 420,000 compounds, 15% hits; also: nearly all actives have a fitted effect of over 55% in size
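Compound effects on proliferation are scored in DT40 Tdp1-/-;hTDP1 cells in the absence of CPT. ATP levels (CellTiter-Glo luminescence) are recorded after a ≥48 hr, 37 °C incubation.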
RORg inh – qHTS for inhibitors of ROR gamma transcriptional activity. Nuclear receptor ROR-gamma (Mus musculus), P51450. Drosophila S2 Gal4-RORgamma UAS-luciferase reporter, 20 h. Potency, µM (highest dose often 53.6 µM), hits mostly inhibitors. 310,000 compounds, 5.4% hits. AID 2551, 2010; also: nearly all actives have a fitted effect of over 60% in size
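In this cell-based reporter format, copper sulfate (700 uM final) drives Gal4–ROR gamma fusion expression from a metallothionein promoter in Drosophila Schneider cells; compounds preincubated 1 hr, reporter read after 20 hr at ambient temperature.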
TDP1 cell CPT – qHTS for Inhibitors of human tyrosyl-DNA phosphodiesterase 1 (TDP1): qHTS in cells in presence of CPT | Potency, µM (series often up to 46.2 µM), usual class: inhibitors | 420,000 compounds, 12% hits | chicken DT40 Tdp1-/-;hTDP1 cells + 20 nM CPT, ATP luminescence, 48 h | AID 686979, 2013; also: nearly all actives have a fitted effect of over 55% in size
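Chicken DT40 Tdp1-/- cells stably complemented with human TDP1 were seeded at 400 cells/well in medium containing 20 nM camptothecin, exposed to pin-transferred compounds, and grown at 37 °C for at least 48 hr. Viability was read as ATP luminescence.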
TDP1 block – qHTS Assay for Inhibitors of Tyrosyl-DNA Phosphodiesterase (TDP1). Tyrosyl-DNA phosphodiesterase 1 (Homo sapiens), Q9NUW8. recombinant TDP1, AlphaScreen DNA substrate cleavage. Potency, µM (highest dose often 130 µM), hits mostly inhibitors. 350,000 compounds, 0.28% hits. AID 485290, 2010; also: nearly all actives have a fitted effect of over 40% in size
Target sequence (Q9NUW8 whole entry, looked up): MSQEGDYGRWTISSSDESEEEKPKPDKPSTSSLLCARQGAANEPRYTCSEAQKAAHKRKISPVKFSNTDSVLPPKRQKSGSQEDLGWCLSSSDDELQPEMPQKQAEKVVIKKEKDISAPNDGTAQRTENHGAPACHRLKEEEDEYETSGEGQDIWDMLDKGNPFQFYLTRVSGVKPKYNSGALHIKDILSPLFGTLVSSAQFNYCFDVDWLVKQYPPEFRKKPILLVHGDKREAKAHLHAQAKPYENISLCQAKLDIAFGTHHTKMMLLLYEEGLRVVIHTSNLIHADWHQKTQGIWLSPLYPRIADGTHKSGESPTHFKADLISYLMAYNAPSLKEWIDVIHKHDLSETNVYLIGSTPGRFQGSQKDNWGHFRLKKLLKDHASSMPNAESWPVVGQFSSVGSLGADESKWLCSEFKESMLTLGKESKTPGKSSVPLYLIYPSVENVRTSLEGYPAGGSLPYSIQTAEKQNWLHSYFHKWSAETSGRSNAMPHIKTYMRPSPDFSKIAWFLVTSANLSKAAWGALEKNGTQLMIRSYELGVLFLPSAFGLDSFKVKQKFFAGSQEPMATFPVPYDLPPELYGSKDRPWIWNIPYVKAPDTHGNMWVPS
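Tdp1 1 nM final; 15 min RT w/ cpd; substrate 15 nM, 5 min; beads 10 ug/ml, 10 min; AlphaScreen read. Neg ctrl: no enzyme.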
Gal4-VP16 FLuc – VP16 counterscreen qHTS for inhibitors of ROR gamma transcriptional activity. Drosophila S2 Gal4-VP16 UAS-luciferase, luminescence, 20 h. Potency, µM (highest dose often 53.6 µM), most hits filed as inhibitors. 310,000 compounds, 3.5% hits. AID 2546, 2010;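 also: Gal4-VP16 expression switched on by copper sulfate through the metallothionein promoter; nearly all actives have a fitted effect of over 50% in size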
Numbers stand for hits; . = inactive; ? = inconclusive; / = not tested or not shown; [ ] = dose if it differs, or a comment. Sampled rows, rich in hits. Any-hit rate of the full collection: about 19%. Calls follow the shape of the dose curve; as a rule, active = well fitted curve in the direction sought with a large enough effect; inconclusive = small, poorly fitted or top-dose-only effect, or another doubt; inactive = no such curve, though single readings can be large; an effect the other way counts as inactive or inconclusive.

SMILES	DT40 TDP1 no CPT	RORg inh	TDP1 cell CPT	TDP1 block	Gal4-VP16 FLuc
COc1cccc(/C=C2/CN(C)CC3=C2OC(N)=C(C#N)C3c2cccc(OC)c2)c1 (configuration not stated)	16.4µM	.	18.4µM	.	.
O=C(C1CCN(Cc2ccc(F)cc2)CC1)N(CCc1ccccc1)Cc1ccccc1	16µM	.	23µM	.	.
COc1ccc(C=C2CS(=O)(=O)CC(=Cc3ccc(OC)cc3)C2=O)cc1	1.3µM	/	1.8µM	/	/
Cc1ccc(N2CCN(C3=NC(=O)/C(=C\c4cn[nH]c4-c4ccccc4)S3)CC2)cc1	21µM	.	?	.	.
CCN(CC)c1nc(-c2ccccc2)nc2c1sc(=S)n2CC	.	.	.	.	.
Cn1cccc1CNCc1ccccc1Cl	.	.	?	.	.
O=C(O)c1cccc(NS(=O)(=O)c2ccc(C3CCCCC3)cc2)c1	.	.	.	.	?
CCOC(=O)N1C(=O)[C@@](CC)(c2ccccc2)N1C(=O)OCC	13µM	.	8.2µM	/	.
Cn1c(CCN2CCN(c3ccccn3)CC2)nc2cc(NC(=O)COc3ccc([N+](=O)[O-])cc3)ccc21	.	.	.	.	.
CCOCCn1ccc2c(OCC(=O)Nc3ccc(C(N)=O)cc3)cccc2c1=O	15µM	/	?	.	/
Cn1c2ccccc2c(=O)c2c(=O)n(C3CCCCC3)c(-c3ccco3)nc21	?	.	23.1µM	.	.
CCCC(=O)Nc1nnc(SCC(=O)NCc2ccc3c(c2)OCO3)s1	.	.	.	.	.
CC[C@@]1(c2cccc(C)c2)C(=O)N(C(=O)OC)N1C(=O)OC	18µM	?	18µM	/	.
c1ccc(CCn2cnc3ccccc32)cc1	?	12.6µM	.	.	?
CCCc1c(C)nc2ccc(OC)cc2c1SCCC(=O)O	8.2µM	.	?	.	.
Cc1ccc(-c2cc(NC(=O)c3cccc(C)c3)on2)cc1	.	/	.	.	/
O=C(CSc1nc2ccccc2[nH]1)Nc1nc(-c2ccc(Br)cc2)cs1	16µM	?	23µM	.	.
O=C1NC(=S)SC1=Cc1ccc(Cl)cc1	21µM	/	?	/	/
CC1CCCC(C)N1C(=O)CSc1nnc(COc2ccccc2)n1-c1ccccc1 (configuration not stated)	21µM	.	?	.	.
COc1nc(C#N)nc(N2CCCC2)n1	16µM	/	?	.	/
O=C(C1CCC(Cn2c(=O)[nH]c3ccccc3c2=O)CC1)N1CCN(c2ccccc2)CC1 (configuration not stated)	.	.	.	.	.
COc1ccc(-n2nnc3c(SC(C(C)=O)C(=O)N(C)C)ncnc32)cc1 (configuration not stated)	16.4µM	.	18.4µM	.	.
COc1ccc(OC)c(C2C3=C(CCCC3=O)NC3=C2C(=O)CCC3)c1	.	.	.	.	.
CCOc1cc(C(=O)N=c2sccn2C)cc(Br)c1OC	18µM	.	18µM	.	.
Cc1ccc(-n2nc(C)c3c(C)c(CCC(=O)NCc4ccccc4)c(C)nc32)cc1	?	.	?	.	.
SMILES	DT40 TDP1 no CPT	RORg inh	TDP1 cell CPT	TDP1 block	Gal4-VP16 FLuc
CCC(=O)Nc1ccc(C(=O)NNC(=O)c2cccc(C)c2)cc1	.	.	.	/	.
COc1ccc(N2CCN(C(=O)CCCCn3c(=O)[nH]c4ccsc4c3=O)CC2)cc1	25.9µM	.	?	.	.
COc1cccc(C(NC(C)=O)c2nc(-c3cnn(C)c3)cs2)c1 (configuration not stated)	.	/	?	/	/
CN(C)C(=O)CSc1nc(-c2ccccc2)c(-c2ccccc2)o1	?	.	.	.	.[10 µM]
O=C(N/N=C/c1ccccn1)c1cc(-c2ccc(Br)cc2)nc2ccccc12	1.84µM	0.631µM	2.59µM	.	1.12µM
COc1cc2c(C=O)c3c4c(cc(OC)c(OC)c4c2cc1OC)CCN3C	11.9µM	.	11.9µM	.	.
COc1ccc(S(=O)(=O)Cc2ccc(C(=O)NC3CCC(C)CC3)o2)cc1 (configuration not stated)	?	.	.	.	.
CCN(CC)Cc1c(O)c(Cl)cc2c(C)c(C)c(=O)oc12	.	.	.	.	.
Cc1ccc(Oc2ccc(OCC(=O)NC3CCS(=O)(=O)C3)cc2)cc1 (configuration not stated)	16.4µM	?	23.1µM	.[0.0935 µM]	.
COc1ccc2c(c1)c(/C=C/c1cc[n+](C)cc1)cn2C	4.6µM	.	4.6µM	/	.
CCn1c(SCC(N)=O)nc2sc3c(c2c1=O)CCCC3	.	11µM	.	.	?
Cc1cc(C)nc(NCCCc2ccccc2)n1	.	.	.	.	.
O=C(Cc1cccs1)NNC(=S)NC(=O)c1ccco1	29µM	7.9µM	?	.	.
CN(C)c1ccc(/C=C/c2ccnc3ccc4ccccc4c23)cc1	0.13µM	/	0.14µM	/	/
CNC(=O)N(O)C1N(/N=C/c2ccccc2O)C(=S)SC1(C)C (configuration not stated)	2.1µM	?	5.2µM	.	?
CC(C)(C)NC(=O)C(c1ccc(-c2ccccc2)cc1)N(C[C@H]1CC[C@@H]([C@@H]2CC[C@H](CO)O2)O1)C(=O)c1ccc(-c2ccccc2)cc1 (some centres not stated)	15µM	/	?	.	/
COC(=O)c1c(-c2cccs2)csc1NC(=O)COc1c(C)ccc(C)c1C	?	/	?	.	/
CC1C(=O)N(Cc2cn(CCC3OCCO3)nn2)CCS(=O)(=O)N1Cc1ccc(-c2ccc(Cl)c(Cl)c2)cc1 (configuration not stated)	6.5µM	/	15µM	/	/
O=C(O)CN1C(=O)SC(Nc2ccccc2)C1=O (configuration not stated)	.	?	.	.	.
O=C(NCc1cccs1)c1cnc(Cl)c(Cl)c1	.	.	.	.	.
O=C1c2ccccc2C(=O)N1CC(=O)N1c2ccccc2Sc2ccc(C(F)(F)F)cc21	.	.	.	.	.
Cc1ccc(C(C(=O)NC(C)(C)C)N(CCCN2CCOCC2)C(=O)c2ccc(-c3ccccc3)[nH]2)o1 (configuration not stated)	.	.	.	.	.
